# Assay outcomes: PubChem BioAssay, several laboratories
# Platelet DG rel – platelet dense granule release activity; human platelet-rich plasma, SFLLRN dense granule ATP release, luminescence; inhibition, %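 (compounds screened at 7.5 µM in platelet-rich plasma)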; 300,000 tested, 0.22% active; AID 1663;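 active means mean replicate score, as percent of positive control, at or above 50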
# NTR1 ag – activates human neurotensin receptor 1; 330,000 tested, 0.17% active; activation, % at 20 µM; P30989; NTR1-U2OS beta-arrestin-GFP spot imaging, agonist mode;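 active means activation at or above 40% of the spot to cytoplasm intensity ratio, with at least 20 cells analyzed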;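 further: 0% = DMSO without peptide and 100% = 100 nM NTR1 peptide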
# Target sequence (P30989 whole entry, looked up): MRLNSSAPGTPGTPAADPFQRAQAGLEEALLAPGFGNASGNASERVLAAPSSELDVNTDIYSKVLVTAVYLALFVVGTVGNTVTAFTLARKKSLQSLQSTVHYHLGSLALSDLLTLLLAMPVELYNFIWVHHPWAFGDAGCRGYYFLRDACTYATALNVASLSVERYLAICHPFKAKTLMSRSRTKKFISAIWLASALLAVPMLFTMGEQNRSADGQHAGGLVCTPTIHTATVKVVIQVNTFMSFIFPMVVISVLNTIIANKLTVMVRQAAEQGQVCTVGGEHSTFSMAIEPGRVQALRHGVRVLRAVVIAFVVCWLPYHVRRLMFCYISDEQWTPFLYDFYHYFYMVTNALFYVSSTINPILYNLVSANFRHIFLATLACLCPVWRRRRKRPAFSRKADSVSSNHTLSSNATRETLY
# GRK2 inh – human GRK2 inhibition via aptamer displacement; bead flow cytometry, FAM-aptamer displacement from GRK2; inhibition of aptamer binding, % at 10 µM; 330,000 tested, 0.59% active;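 active means inhibition of aptamer binding above 40%, roughly 3 SD of noise, on plates passing a quality check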;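 further: median bead fluorescence of bound FAM aptamer so fluorescent compounds give negative values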
# MIN6 prolif – induces beta-cell replication in MIN6 cells | MIN6 cells proliferation, ATPlite luminescence, 48 h; cells starved in 0.2% serum; 100% = growth in 10% serum | proliferation, % at 10 µM | 330,000 tested, 0.29% active;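 active means compounds whose signal lies at least 3.5 SD above the mean of all wells on their plate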;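 further: 0% = DMSO-treated cells in low-serum medium and 100% = 10% serum control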
# GRK2 CP1 – human GRK2 inhibition confirmation, cherry pick 1. shares compounds with GRK2 inh. bead-bound GRK2, FAM-aptamer displacement, flow cytometry. aptamer displacement, % at 10 µM. 2,000 tested, 4% active. AID 504451;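 active means aptamer displacement above 40%, near three times the noise of non-fluorescent compounds, on plates passing quality checks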;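 further: negative values mostly reflect intrinsic compound fluorescence rather than true enhancement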
# FAM quench CP1 – counter-screen for GRK2 aptamer inhibitors: fluorescent aptamer quenchers; shares compounds with GRK2 inh; Carboxyfluorescein RNA aptamer on beads, flow cytometry quenching; hits give low values; fluorescence response (% of DMSO), % at 10 µM; 2,000 tested, under 10 active; AID 504580;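 active means compounds that quench the bead-bound fluorescent RNA probe, cutting fluorescence to under half of the solvent control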;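 further: counterscreen run without GRK2 so only probe quenching by compound is measured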
# NTR1 ag confirm – confirmation of agonists of human NTR1; AID 504550; 480 tested, 38% active; activation, % at 20 µM; NTR1-U2OS beta-arrestin-GFP translocation imaging; shares compounds with NTR1 ag;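 active means mean activation at 20 µM of at least 40%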;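 further: 0% = DMSO without peptide and 100% = 100 nM NTR1 peptide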
# The depositor's hits bear a star; / = no result shown. The list is not random: actives were taken first. Their share in the collection is about 1.2%.
SMILES,Platelet DG rel,NTR1 ag,GRK2 inh,MIN6 prolif,NTR1 ag confirm,others
CC(C)=CCc1c(O)c(CC=C(C)C)c2c(c1O)C(=O)CC(c1ccc(O)cc1)O2 (configuration not stated),1.5,46.4*,3.0,-5.9,38.7,
COc1ccc(/C=C/C(=O)c2ccc(C)c([N+](=O)[O-])c2)cc1O,-8.0,43.1*,0.0,-6.2,25.1,
Oc1ccc(/C=N/Nc2cc(N3CCOCC3)nc(N3CCOCC3)n2)cc1O,3.5,1.2,0.0,-2.9,/,
COc1cccc(CN(Cc2cccnc2)S(=O)(=O)c2ccc(-n3cnnn3)c(C)c2)c1,-2.7,0.8,29.0,-0.6,/,GRK2 CP1=-2.1;FAM quench CP1=107.0
Cc1ccc(S(=O)(=O)N2CCN(C(=O)COC(=O)CCc3ccccc3)CC2)c(C)c1,/,-1.1,0.0,4.3,/,
CC(C)(C)c1nc(NC(=O)Nc2ccccc2)sc1Br,2.3,44.1*,0.0,-6.0,11.2,
COc1ccc(-c2cc(=O)c3c(O)cc(OC4OC(COC5OC(C)C(O)C(O)C5O)C(O)C(O)C4O)cc3o2)cc1O (configuration not stated),0.0,-2.2,5.0,-1.9,/,
Cc1ccc(S(=O)(=O)Nc2ccc3c4c(cccc24)CC3)c(C)c1,-13.6,41.2*,1.0,-3.7,0.0,
CCN(CC)c1ccc(/C=N/NC(=O)CNC(=O)C2COc3ccccc3O2)c(O)c1 (configuration not stated),2.3,10.5,1.0,-5.7,/,
Cc1ccc(NC(=O)CSc2nc3ccccc3nc2N2CCCC2)cc1,16.2,7.0,1.0,-5.2,/,
CC1CCN(C(=O)c2ccccc2NC(=O)c2cccc(S(=O)(=O)N(C)C)c2)CC1,-4.5,-0.1,0.0,1.2,/,
CCOC(=O)NC(O)C(=O)c1ccc(F)cc1 (configuration not stated),0.9,0.0,0.0,4.5,/,
O=c1/c(=C\c2ccc(O)cc2)sc2nc(-c3ccccc3)c(-c3ccccc3)n12,-7.1,45.7*,0.0,-7.6,24.5,
COc1cc(OC)c2c(-c3ccccc3)cc(=O)oc2c1C(CCN1CCCCC1)c1ccc(N(C)C)cc1 (configuration not stated),1.3,11.5,0.0,-8.4,/,
CCCCCOC(=O)C1=C(C)Nc2nnnn2C1c1ccccc1Cl (configuration not stated),-6.1,57.8*,0.0,-5.4,14.0,
C[C@H](NC(=O)c1[nH]cnc1C(=O)Nc1cccc(Cl)c1)c1ccccc1,/,51.7*,1.0,-5.4,46.1*,GRK2 CP1=1.6;FAM quench CP1=103.9
C[C@@H]1CN([C@H](C)CO)C(=O)c2cc(NS(=O)(=O)c3ccc(F)cc3)ccc2O[C@@H]1CN(C)Cc1ccc(Cl)c(Cl)c1,/,40.0,0.0,-5.1,39.1,
Cc1cccc(N2CCN(C(=O)C3CCN(c4ncnc5c4nc4n5CCCCC4)CC3)CC2C)c1 (configuration not stated),2.1,54.7*,0.0,-4.5,31.3,
NC(=O)Cc1ccc(C(=O)c2ccccc2F)s1,6.3,-1.2,27.0,2.0,/,GRK2 CP1=2.4;FAM quench CP1=96.2
COc1cccc(NC(=O)CN(C)C(C)C(=O)N2CCCCC2)c1 (configuration not stated),/,0.9,0.0,-3.9,/,
C[C@H](NC(=O)c1nc[nH]c1C(=O)NCc1ccc(CNC(=O)OC(C)(C)C)cc1)C(=O)OCc1ccccc1,/,55.1*,0.0,-5.6,56.1*,
Cc1ccc(NC(c2ccccc2)c2nc3ccccc3[nH]c2=O)cc1 (configuration not stated),-1.7,40.2*,2.0,-5.8,8.0,
Cc1ccc(N2CCN(C(=O)C3CCCN(c4ncnc5c4nc4n5CCCCC4)C3)CC2)c(C)c1 (configuration not stated),3.6,72.7*,5.0,-3.4,29.5,
CCCCCc1cc(=O)oc2c(C(CCN3CCCC(C)C3)c3ccc(N(C)C)cc3)c(OC)cc(OC)c12 (configuration not stated),7.4,51.2*,0.0,-7.9,53.2*,
Cc1ccc2c(c1)N(CCC(=O)NC1CCCCC1C)C(=O)CO2 (configuration not stated),-8.1,11.0,1.0,-2.5,/,
SMILES,Platelet DG rel,NTR1 ag,GRK2 inh,MIN6 prolif,NTR1 ag confirm,others
CCCn1c(CN2CCCCC2C)nc2c1c(=O)n(C)c(=O)n2C (configuration not stated),1.5,-0.5,0.0,-1.9,/,
C[C@@H]1CC=C[C@H]2[C@H]1C(=O)N(Cc1ccccc1)[C@H]2c1ccc2ccccc2c1Br,-2.5,43.1*,/,-7.8,18.2,
CCCCCn1c(N2CCC(Cc3ccccc3)CC2)nc2c1c(=O)[nH]c(=O)n2C,-36.9,40.9*,3.0,-6.4,50.1*,
COc1ccc(C(=O)NCc2nnc(SCC(=O)Nc3cc(C)on3)o2)cc1OC,1.7,-0.7,0.0,-0.1,/,
CC(C)c1ccc(Nc2nnc(SC3CCOC3=O)s2)cc1 (configuration not stated),-47.6,52.4*,1.0,0.0,75.9*,
CC(C)[C@H](NC(=O)[C@@H]1Cc2c([nH]c3ccccc23)C2c3ccccc3C(=O)N21)C(=O)N1CCC[C@@H]1C(=O)O (some centres not stated),2.7,-0.2,0.0,-2.2,/,
C[C@@H](NC(=O)c1[nH]cnc1C(=O)Nc1cccc(Cl)c1)c1ccccc1,/,45.0*,0.0,-6.0,21.5,GRK2 CP1=-2.1;FAM quench CP1=100.2
CC1N=C2c3ccccc3N=C(SCc3cc(=O)n4cc(Cl)ccc4n3)N2C1=O (configuration not stated),1.6,52.0*,1.0,-3.5,3.7,
O=c1c2ccccc2nnn1CSc1ccc2ccccc2n1,1.7,5.3,0.0,0.0,/,
COc1ccc(N2CC(C(=O)N(CC(C)C)c3c(N)n(Cc4ccccc4)c(=O)[nH]c3=O)CC2=O)c(OC)c1 (configuration not stated),-1.4,0.6,2.0,5.0,/,
CC1CCCC(NCC(O)COC(c2ccc(F)cc2)c2ccc(F)cc2)C1C (configuration not stated),1.8,52.5*,0.0,-6.5,27.0,GRK2 CP1=-4.6;FAM quench CP1=102.2
Cc1cc2ccccc2c(=O)n1CC(=O)Nc1ccc2c(c1)OCCO2,0.9,46.2*,0.0,-1.9,-6.1,
CN1C(=O)C(C)(C)c2cc(S(=O)(=O)N3CCCC(C(=O)NCc4ccccc4Cl)C3)ccc21 (configuration not stated),8.4,-0.5,0.0,1.2,/,GRK2 CP1=1.6;FAM quench CP1=101.0
Cc1ccc(-n2nnc3c(=O)oc4ccccc4c32)cc1,-2.3,57.7*,0.0,-6.2,19.8,
CN1CCN(S(=O)(=O)c2ccc(N(C)Cc3c(F)cccc3Cl)nc2)CC1,/,-1.8,0.0,-1.6,/,
Cc1cc(C)cc(NC(=O)CCC(=O)Nc2nnc(C(C)C)s2)c1,7.9,-0.7,0.0,-2.5,/,
COc1ccc(S(=O)(=O)N2CCCCC2)cc1NC(=O)c1ccc(N2CCCC2=O)cc1,/,3.0,79.0*,0.9,/,GRK2 CP1=1.2;FAM quench CP1=101.0
O=C(COC(=O)c1cccc(Cl)c1)Nc1cccc(S(=O)(=O)NC2=NCCC2)c1,/,-0.7,0.0,-0.6,/,GRK2 CP1=-0.5;FAM quench CP1=93.8
COc1ccc(C(C(=O)NC2CCCC2)N(C(=O)c2snc(C(N)=O)c2N)c2ccccc2OC)cc1OC (configuration not stated),1.1,60.7*,2.0,-3.4,1.8,
